This is an account of results in ChEMBL document CHEMBL3988442, “University of Dundee, Small-Polar-MMV Screening Library” (2021).

Structures are written as SMILES. For some of these results: Results with a measured potency or affinity are listed apart.

What all share (design): scale not given: direction of the effect not stated beside the values
Experiment [1] addresses Protein translocase subunit SecA (Escherichia coli (strain K12)) (UniProt P10408). Nature of the experiment: Assay to Identify E. coli SecA ATPase Inhibitors. Type of experiment: functional. Conditions: 30 µM.
The target in experiment [2] is T1, Ubiquitin-activating enzyme e1, putative (Leishmania donovani (strain BPK282A1)) (UniProt E9BSI1).
T1 sequence (whole entry): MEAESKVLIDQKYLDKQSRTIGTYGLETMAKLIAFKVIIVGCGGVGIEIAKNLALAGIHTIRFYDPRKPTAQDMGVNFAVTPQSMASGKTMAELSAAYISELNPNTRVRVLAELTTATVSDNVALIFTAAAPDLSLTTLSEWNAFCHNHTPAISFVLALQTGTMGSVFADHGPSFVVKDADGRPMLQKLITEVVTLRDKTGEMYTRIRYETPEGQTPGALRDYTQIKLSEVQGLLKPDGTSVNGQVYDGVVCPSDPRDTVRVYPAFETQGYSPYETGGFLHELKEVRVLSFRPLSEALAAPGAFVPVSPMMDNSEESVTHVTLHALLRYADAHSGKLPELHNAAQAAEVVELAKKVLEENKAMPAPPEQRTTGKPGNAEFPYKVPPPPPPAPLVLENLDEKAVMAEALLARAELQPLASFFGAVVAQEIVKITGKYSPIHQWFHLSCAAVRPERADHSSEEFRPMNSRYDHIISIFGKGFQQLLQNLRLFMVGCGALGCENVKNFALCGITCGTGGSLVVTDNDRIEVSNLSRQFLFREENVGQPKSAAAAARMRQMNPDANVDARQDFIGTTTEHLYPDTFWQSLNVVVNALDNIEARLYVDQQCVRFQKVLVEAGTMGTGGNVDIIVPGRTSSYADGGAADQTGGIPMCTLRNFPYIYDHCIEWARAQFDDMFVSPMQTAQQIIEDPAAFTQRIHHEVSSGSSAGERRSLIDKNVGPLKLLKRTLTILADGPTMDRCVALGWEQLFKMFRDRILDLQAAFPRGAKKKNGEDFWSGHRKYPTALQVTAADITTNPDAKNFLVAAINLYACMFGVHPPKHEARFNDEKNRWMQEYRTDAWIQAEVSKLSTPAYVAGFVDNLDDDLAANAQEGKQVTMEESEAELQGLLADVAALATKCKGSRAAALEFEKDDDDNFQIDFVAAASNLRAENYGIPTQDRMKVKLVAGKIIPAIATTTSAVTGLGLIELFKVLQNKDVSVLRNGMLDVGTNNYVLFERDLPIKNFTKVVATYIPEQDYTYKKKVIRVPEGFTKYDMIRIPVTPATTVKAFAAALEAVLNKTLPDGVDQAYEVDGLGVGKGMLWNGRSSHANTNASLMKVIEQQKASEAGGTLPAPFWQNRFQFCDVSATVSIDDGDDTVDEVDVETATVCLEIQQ
Description: Leishmania donovani Ubiquitin Activating Enzyme (LdE1). The format is functional. Conditions: 30 µM.

In experiment [3] the target is AMP-activated protein kinase, AMPK (Homo sapiens) (UniProt P54646+O43741+P54619+Q9UGJ0+Q9Y478+Q13131+Q9UGI9). Nature of the experiment: AMP-dependent Kinase enzyme assay. An in vitro enzyme assay that detects ADP turnover that is directly proportional to AMPK activity. This uses naive AMPK that is activated during the assay with MK-8722. The format is functional. Conditions: 30 µM.

The target in experiment [4] is Sialic acid-binding Ig-like lectin 9 (Homo sapiens) (UniProt Q9Y336). Nature of the experiment: Hs-Siglec9 ALPHAscreen SOP 20170721. Conditions: 10 µM. A general note: Bead proximity is the source of the signal in Alpha formats.
Sialic acid-binding Ig-like lectin 9 (Homo sapiens), sequence (Q9Y336 whole entry): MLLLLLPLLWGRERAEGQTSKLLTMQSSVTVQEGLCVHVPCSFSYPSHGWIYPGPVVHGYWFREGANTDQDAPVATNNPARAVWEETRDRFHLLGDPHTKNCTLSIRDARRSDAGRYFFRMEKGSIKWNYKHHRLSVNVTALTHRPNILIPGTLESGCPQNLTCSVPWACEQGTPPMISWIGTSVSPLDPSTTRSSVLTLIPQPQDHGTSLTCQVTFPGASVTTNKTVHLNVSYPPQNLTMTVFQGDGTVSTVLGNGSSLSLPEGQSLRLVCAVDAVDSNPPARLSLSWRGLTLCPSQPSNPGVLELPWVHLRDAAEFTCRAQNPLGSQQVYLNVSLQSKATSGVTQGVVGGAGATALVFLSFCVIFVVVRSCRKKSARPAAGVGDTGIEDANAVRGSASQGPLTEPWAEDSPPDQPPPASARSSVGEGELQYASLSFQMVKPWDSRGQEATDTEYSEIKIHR
Another experiment deals with Trypanosoma cruzi. Nature of the experiment: Trypanosoma cruzi phosphomannomutase and mannose-1-phosphate guanylyltransferase assay. The format is functional. The conditions noted are these: 10 µM.
Experiment [5] has as its target T2, Arginase-2, mitochondrial (Homo sapiens) (UniProt P78540).
T2 sequence (whole entry): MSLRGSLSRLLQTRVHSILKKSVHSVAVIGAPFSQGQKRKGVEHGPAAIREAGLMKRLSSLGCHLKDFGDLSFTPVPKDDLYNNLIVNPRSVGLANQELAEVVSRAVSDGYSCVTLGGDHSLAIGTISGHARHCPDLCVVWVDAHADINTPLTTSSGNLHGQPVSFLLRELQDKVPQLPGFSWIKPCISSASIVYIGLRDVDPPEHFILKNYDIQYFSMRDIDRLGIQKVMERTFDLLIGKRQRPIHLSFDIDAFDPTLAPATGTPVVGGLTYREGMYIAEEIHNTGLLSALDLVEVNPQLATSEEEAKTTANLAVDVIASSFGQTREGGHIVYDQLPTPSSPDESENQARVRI
Nature of the experiment: in vitro enzyme assay to detect the production of urea directly proportional to the activity of Arginase II. Note: in the data most compounds retested in dose-response had high values. Conditions: 33.3 µM. Type of experiment: functional.

Experiment [6] has as its target T3, Proteasome subunit beta (Trypanosoma cruzi) (UniProt O96673).
T3 sequence (whole entry): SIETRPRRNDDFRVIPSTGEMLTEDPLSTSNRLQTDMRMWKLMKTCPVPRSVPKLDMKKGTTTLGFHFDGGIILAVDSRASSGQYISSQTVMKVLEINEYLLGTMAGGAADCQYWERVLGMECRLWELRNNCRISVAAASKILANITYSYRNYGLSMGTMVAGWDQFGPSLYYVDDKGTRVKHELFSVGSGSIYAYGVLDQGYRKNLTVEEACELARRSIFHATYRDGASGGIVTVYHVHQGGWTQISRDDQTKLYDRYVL
Description: Trypanosoma cruzi proteasome chymotrypsin-like activity (TcProtChymo) assay. Note: in the data most compounds retested in dose-response had high values. The format is functional. Conditions: 9.37 µM.

The species entered for the next experiment is Homo sapiens. Description: To identify inhibition of the IFN signalling (Jak-Stat) pathway via expression of an eGFP reporter gene under the control of an IFN-stimulated response element (ISRE) containing MxA promoter. Type of experiment: functional. Conditions: 30 µM. In general terms: A reporter such as luciferase makes a cellular process visible.

The target of experiment [7] is T4, Tyrosyl-tRNA synthetase, putative (Trypanosoma cruzi (strain CL Brener)) (UniProt Q4DSP6).
T4 sequence (whole entry): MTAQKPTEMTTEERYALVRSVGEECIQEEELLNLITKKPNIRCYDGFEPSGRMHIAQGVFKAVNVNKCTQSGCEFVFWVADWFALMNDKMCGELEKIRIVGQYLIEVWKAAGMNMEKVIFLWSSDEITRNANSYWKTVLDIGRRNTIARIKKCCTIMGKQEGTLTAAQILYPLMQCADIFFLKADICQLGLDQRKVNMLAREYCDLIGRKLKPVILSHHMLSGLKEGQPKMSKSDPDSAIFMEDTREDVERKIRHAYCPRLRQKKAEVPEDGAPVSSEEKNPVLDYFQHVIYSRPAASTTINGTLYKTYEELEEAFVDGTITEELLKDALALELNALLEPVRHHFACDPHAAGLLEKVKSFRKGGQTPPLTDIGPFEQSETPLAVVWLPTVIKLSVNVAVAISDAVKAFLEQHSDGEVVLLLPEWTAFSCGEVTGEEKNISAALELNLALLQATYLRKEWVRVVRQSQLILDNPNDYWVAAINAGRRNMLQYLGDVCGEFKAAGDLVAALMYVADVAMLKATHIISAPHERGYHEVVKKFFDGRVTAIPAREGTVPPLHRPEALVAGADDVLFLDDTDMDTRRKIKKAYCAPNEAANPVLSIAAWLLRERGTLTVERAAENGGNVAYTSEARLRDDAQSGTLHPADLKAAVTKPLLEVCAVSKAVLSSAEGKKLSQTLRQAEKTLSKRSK
Nature of the experiment: Trypanosoma cruzi tyrosyl tRNA synthetase (TcYRS) _High Tyrosine SOP. Note: in the data most compounds retested in dose-response had high values. Type of experiment: functional. The conditions noted are these: 30 µM.

The target of experiment [8] is T4, Tyrosyl-tRNA synthetase, putative (Trypanosoma cruzi (strain CL Brener)). Description: Trypanosoma cruzi tyrosyl tRNA synthetase (TcYRS) SOP. Type of experiment: functional. Conditions: 30 µM.
Experiment [9] addresses Chromo domain-containing protein 1 (Saccharomyces cerevisiae (strain ATCC 204508 / S288c) (Baker's yeast)) (UniProt P32657). Nature of the experiment: ScCHD-1 Enzyme Inhibition Assay. Note: in the data most compounds retested in dose-response had high values. Type of experiment: functional. The conditions noted are these: 30 µM.

Protein translocase subunit SecA (Escherichia coli (strain K12)), sequence (P10408 whole entry): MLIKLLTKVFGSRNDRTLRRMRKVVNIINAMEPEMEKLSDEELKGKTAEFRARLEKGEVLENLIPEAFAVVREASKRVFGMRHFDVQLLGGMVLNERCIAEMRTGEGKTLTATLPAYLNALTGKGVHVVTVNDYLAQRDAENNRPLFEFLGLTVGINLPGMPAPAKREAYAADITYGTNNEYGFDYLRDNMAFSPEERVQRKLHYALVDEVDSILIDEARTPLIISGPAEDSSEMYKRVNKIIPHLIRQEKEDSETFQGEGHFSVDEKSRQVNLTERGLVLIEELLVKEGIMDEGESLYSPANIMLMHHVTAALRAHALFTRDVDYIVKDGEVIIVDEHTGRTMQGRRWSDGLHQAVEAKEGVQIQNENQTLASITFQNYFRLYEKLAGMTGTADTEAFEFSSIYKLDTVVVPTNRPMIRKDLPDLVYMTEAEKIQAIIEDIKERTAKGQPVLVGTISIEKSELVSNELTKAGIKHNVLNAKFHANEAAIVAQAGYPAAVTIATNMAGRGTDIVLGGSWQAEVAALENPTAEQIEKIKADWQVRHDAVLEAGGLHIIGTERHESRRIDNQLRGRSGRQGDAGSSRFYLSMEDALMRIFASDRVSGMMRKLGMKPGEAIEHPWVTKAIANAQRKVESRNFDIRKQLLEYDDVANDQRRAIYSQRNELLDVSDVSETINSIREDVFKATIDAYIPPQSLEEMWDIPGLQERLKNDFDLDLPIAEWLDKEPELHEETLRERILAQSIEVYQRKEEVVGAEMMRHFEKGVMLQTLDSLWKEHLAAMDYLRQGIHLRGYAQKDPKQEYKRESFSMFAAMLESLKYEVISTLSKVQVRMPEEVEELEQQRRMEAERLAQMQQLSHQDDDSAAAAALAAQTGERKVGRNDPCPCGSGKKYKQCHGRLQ
Chromo domain-containing protein 1 (Saccharomyces cerevisiae (strain ATCC 204508 / S288c) (Baker's yeast)), sequence (P32657 whole entry, the tested form may be a part): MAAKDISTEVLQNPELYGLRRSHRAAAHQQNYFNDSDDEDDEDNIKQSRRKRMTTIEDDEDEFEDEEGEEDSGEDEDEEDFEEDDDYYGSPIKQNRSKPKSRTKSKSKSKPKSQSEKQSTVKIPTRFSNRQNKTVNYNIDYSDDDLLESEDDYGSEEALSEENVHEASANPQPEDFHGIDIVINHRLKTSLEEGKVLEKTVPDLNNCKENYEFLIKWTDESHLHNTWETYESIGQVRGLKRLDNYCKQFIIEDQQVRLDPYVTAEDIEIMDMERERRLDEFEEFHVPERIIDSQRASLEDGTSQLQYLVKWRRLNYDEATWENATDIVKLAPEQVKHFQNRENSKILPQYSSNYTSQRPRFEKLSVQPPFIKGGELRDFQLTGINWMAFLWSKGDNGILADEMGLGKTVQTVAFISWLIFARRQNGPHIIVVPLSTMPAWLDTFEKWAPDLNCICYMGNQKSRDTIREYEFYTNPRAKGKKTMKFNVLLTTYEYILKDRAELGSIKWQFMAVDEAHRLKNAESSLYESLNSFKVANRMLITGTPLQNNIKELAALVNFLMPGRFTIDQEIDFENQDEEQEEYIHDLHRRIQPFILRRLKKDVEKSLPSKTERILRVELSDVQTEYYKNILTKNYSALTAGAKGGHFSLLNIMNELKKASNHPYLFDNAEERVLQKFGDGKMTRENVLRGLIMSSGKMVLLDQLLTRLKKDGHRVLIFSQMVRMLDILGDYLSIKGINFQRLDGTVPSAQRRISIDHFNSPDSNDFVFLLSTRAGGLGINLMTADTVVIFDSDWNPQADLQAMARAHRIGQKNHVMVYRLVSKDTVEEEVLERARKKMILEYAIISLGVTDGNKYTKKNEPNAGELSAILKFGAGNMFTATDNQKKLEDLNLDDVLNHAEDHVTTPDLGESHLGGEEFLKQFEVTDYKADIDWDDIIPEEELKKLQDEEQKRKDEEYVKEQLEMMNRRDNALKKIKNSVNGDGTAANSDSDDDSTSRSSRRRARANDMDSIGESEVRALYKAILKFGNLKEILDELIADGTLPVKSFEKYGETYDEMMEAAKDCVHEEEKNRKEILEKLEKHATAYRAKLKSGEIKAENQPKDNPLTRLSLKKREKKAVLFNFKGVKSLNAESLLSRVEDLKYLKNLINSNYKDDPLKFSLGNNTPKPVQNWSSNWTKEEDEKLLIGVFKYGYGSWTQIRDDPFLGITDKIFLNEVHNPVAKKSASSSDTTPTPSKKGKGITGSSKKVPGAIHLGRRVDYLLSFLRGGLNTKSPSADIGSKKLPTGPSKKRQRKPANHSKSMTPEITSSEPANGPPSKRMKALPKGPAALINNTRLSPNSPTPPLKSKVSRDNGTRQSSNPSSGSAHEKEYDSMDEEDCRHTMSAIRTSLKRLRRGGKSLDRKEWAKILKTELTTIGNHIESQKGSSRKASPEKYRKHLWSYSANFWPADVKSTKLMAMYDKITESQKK

As for `CCCC(=O)N1CC[C@@H]2[C@H](CC1)N(Cc1cccnc1)CCS2(=O)=O`, the Percent Effect was -8.11% in experiment [1]; 5.41% in experiment [2]; 3.63% in experiment [3]; -1.04% in experiment [4]; -0.586% in the experiment on Trypanosoma cruzi; 2.5% in experiment [5]. Further, the Percent Effect in experiment [6] was 6.85%; in the experiment filed under Homo sapiens, 0.118%; in [7] it was 8.91%; in experiment [8], 8.54%; in [9], -3.88%.

Consider `CCN(Cc1ccc2c(c1)OCO2)C(=O)CCc1c(C)nc(C)[nH]c1=O`, for which the Percent Effect in [1] is -1.41%; in experiment [2], 5.26%; in [3], 1.51%; in experiment [4], 7.45%; with Trypanosoma cruzi, -4.32%; in [5], 9.96%. Besides, the Percent Effect is 6.85% in experiment [6]; 21.9% in the experiment listed under Homo sapiens; 3.43% in experiment [7]; 9.76% in [8]; -1.69% in experiment [9].

With `Cc1cc(F)ccc1OC1(C(=O)O)CCN(Cc2ccncc2)CC1`, the Percent Effect in experiment [1] is -4.32%; in [2], 16%; in experiment [3], -6.71%; in experiment [4], 19.8%; in the experiment with Trypanosoma cruzi, 3.21%; in [5], 13.5%. Also, the Percent Effect in [6] was 11.7%; in the experiment listed under Homo sapiens, 10%; in experiment [7], 10.4%; in experiment [8], 21%; in [9], -4.33%.

In the case of `CCC(=O)N1CCC(Cc2ccccc2-c2ccccc2)(C(N)=O)C1` (stereo unspecified), the Percent Effect in experiment [1] is -3.32%; in experiment [2] it was 13.3%; in experiment [3], 10.4%; in [4] it was -2.64%; with Trypanosoma cruzi it was 3.94%; in [5], 7.69%. For the same compound, the Percent Effect in [6] is 8.37%; in the experiment filed under Homo sapiens, 16.6%; in experiment [7], 1.06%; in experiment [8], 16.7%; in experiment [9], -4.71%.

As for `CC(=O)Nc1c(C)cnn1Cc1cc(F)ccc1F`, the Percent Effect in experiment [1] is -3.16%; in experiment [2], 0%; in experiment [3], 0.653%; in experiment [4] it was 2.06%; with Trypanosoma cruzi, -3.99%; in [5] it was 1.56%. The Percent Effect in experiment [6] is 2.09%; in the experiment filed under Homo sapiens, 12.2%; in [7] it was 2.73%; in [8], 6.17%; in experiment [9] it was -0.196%.

As for `CC(C)(C)c1nnc(CN2CCN(S(C)(=O)=O)CC2)o1`, the Percent Effect in experiment [1] was -2.63%; in experiment [2], 13.5%; in [3] it was -2.69%; in experiment [4], 19.5%; in the experiment on Trypanosoma cruzi it was 3.48%; in experiment [5], 1.43%. The Percent Effect in experiment [6] is 12.1%; in the experiment listed under Homo sapiens, 5.81%; in experiment [7], 2.65%; in experiment [8], 12.2%; in experiment [9], -3.73%.

As for `O=C(CN1CCC(c2ccnn2CCO)CC1)NCC1CC1`, the Percent Effect in experiment [1] is -2.3%; in experiment [2], 17.7%; in [3], -5.47%; in [4], 0.194%; in the experiment with Trypanosoma cruzi, 2.36%; in [5], 0.76%. Further, the Percent Effect was 6.96% in experiment [6]; -2.19% in the experiment filed under Homo sapiens; 8.37% in experiment [7]; 29.1% in experiment [8]; -5.59% in experiment [9].

In the case of `O=C(c1ccccn1)N1Cc2nccn2CC(COc2cccnc2)C1` (stereo unspecified), the Percent Effect in experiment [1] was 0.812%; in [2] it was 13.3%; in [3] it was 0.132%; in experiment [4], 2.56%; in the experiment on Trypanosoma cruzi, -0.193%; in [5], -54.7%. Moreover, the Percent Effect is 4.96% in experiment [6]; 20.5% in the experiment filed under Homo sapiens; 4.17% in experiment [7]; 15% in experiment [8]; -4.96% in experiment [9].

As for `CC(C)c1nn(C)c(N(C)C)c1CNCc1cccc(CN(C)C)c1`, the Percent Effect in experiment [1] is -1.46%; in experiment [2], 18.4%; in [3] it was -8.3%; in [4], 3.17%; with Trypanosoma cruzi, -7.94%; in [5], 3.6%. For the same compound, the Percent Effect was 3.81% in [6]; 2.21% in the experiment listed under Homo sapiens; 8.37% in experiment [7]; 18.5% in experiment [8]; -4.8% in [9].

Consider `O=C(NC1COC2(CCN(Cc3ccccn3)CC2)C1)c1ccccn1` (stereo unspecified), for which the Percent Effect in experiment [1] is -2.18%; in experiment [2], 23.4%; in [3] it was -0.85%; in experiment [4], -5.11%; with Trypanosoma cruzi it was 0.888%; in experiment [5] it was 8.39%. Besides, the Percent Effect in experiment [6] turned out to be 16.7%; in the experiment listed under Homo sapiens, 10.3%; in experiment [7], 10.6%; in [8] it was 16.7%; in experiment [9] it was 31.1%.

As to `Cc1nn(C)c(C)c1CC(=O)N1CCCC(n2ccnc2)C1` (stereo unspecified), the Percent Effect was -1.6% in [1]; -5.26% in [2]; -1.17% in experiment [3]; -5.34% in experiment [4]; -3.27% in the experiment with Trypanosoma cruzi; 1.8% in experiment [5]. Further, the Percent Effect in experiment [6] is -0.592%; in the experiment filed under Homo sapiens, -1.26%; in experiment [7], 1.48%; in experiment [8], -1.24%; in experiment [9], -1.5%.
